The values that follow come from PubChem BioAssay (NCATS).

Structures are written as SMILES. Values without a mark were called inactive. Unless noted, calls follow the shape of the dose curve; as a rule, active = well fitted curve in either direction with a large enough effect (not every such curve was filed as active); inconclusive = small, poorly fitted or top-dose-only effect, or another doubt; inactive = flat fitted curve, though single readings scatter. Records with an inconclusive call do not appear. Where only a bound is given, the exact number is not on record here.

Sequence of Glucocorticoid receptor (Homo sapiens) (P04150 whole entry, looked up, the tested form may be a part): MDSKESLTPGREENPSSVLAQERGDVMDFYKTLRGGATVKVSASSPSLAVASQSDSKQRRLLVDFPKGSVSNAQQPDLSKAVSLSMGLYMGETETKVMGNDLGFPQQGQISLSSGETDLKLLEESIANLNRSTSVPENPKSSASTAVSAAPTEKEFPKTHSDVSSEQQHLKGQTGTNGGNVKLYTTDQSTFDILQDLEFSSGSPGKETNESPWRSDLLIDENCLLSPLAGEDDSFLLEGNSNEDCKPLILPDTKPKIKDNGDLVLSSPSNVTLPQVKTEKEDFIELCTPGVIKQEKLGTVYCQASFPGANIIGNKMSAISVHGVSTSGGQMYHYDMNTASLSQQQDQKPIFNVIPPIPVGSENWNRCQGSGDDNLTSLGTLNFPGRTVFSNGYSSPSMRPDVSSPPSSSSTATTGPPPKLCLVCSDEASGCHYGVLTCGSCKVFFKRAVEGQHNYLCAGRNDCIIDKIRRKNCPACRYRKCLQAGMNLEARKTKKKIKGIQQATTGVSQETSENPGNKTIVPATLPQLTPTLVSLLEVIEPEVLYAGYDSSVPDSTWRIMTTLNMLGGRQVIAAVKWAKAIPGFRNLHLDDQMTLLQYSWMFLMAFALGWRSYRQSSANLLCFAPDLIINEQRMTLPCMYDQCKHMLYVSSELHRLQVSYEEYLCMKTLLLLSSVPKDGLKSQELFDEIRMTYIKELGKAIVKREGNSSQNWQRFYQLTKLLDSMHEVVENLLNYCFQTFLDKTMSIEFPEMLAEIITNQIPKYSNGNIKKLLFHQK

One test deals with Glucocorticoid receptor (Homo sapiens) (UniProt P04150). Kind of test: GR-EFC Redistribution (AID 451; calls by dose curve; also: potency is read from the fitted curve at half-maximal effect). As to conditions: CHO-K1 GR-EFC translocation, beta-gal luminescence, 2 h. The gist of the method:
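CHO-K1 cells stably expressing nuclear-localized β-gal enzyme acceptor and GR fused C-terminally to the enzyme donor fragment; ligand-driven nuclear translocation restores β-gal by complementation. Compounds titrated up to 46 uM final, 2 h at 37 °C; luminescence read.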
Take `O=C(O)c1cccc(C(=O)O)c1S(=O)Cc1ccccc1` (stereo not drawn): the Potency is over 9.22 µM.
As for `CC(C)NCC[C@@H](O)c1cc2ccccc2o1`, the Potency was over 9.22 µM.
On to `CCn1c2ccccc2c2nnc(NCCCO)nc21`, for which the Potency was over 9.22 µM.
As for `Nc1cccc2cc(S(=O)(=O)Nc3ccc(C(=O)O)cc3)ccc12`, the Potency was over 9.22 µM.
The same measure, in the same setting: the same measure for `O=C(O)CSc1ncccc1[N+](=O)[O-]`: over 9.22 µM; for `O=C(O)/C=C(/C(=O)O)[C@]12CCN3CC4=CCO[C@@H]5CC(=O)N[C@@H]1[C@H]5[C@H]4C[C@H]32`: over 9.22 µM; for `CCSC[C@@H](N)C(=O)O`: over 9.22 µM.
For `N#CC1(Nc2ccc(-c3ccc(NC4(C#N)CCCC4)cc3)cc2)CCCC1`, the Potency was over 9.22 µM.
With `C/C(=N/O)[C@@H]1C[C@H](CC(=O)O)C1(C)C`, the Potency is over 9.22 µM.
Still for that read-out and setting: the same measure for `ClC(Cl)(Cl)C(N1CCN(c2ccccc2)CC1)N1CCN(c2ccccc2)CC1`: over 9.22 µM; for `O=C(O)CC[C@]1(C(=O)O)CCC(=O)c2ccccc21`: over 9.22 µM.
On the same count and under the same terms, the same measure for `[N-]=[N+]=NC[C@@H]1O[C@@H](n2cnc3c(N)ncnc32)[C@@H]2O[C@@H]21`: over 9.22 µM; for `O=C(O)COc1c(Cl)cc(Cl)c2cccnc12`: over 9.22 µM; for `CN(C)c1ccc(C2N([C@H](C#N)c3ccc(N(C)C)cc3)CCCN2[C@@H](C#N)c2ccc(N(C)C)cc2)cc1` (stereo partly drawn): over 9.22 µM.
`C#CCOCCCC(=O)O`: the Potency was over 9.22 µM.
Regarding `CCC(C)(C)c1ccc(Oc2cccc(C(=O)O)c2)cc1`, the Potency is over 9.22 µM.
As to `Cc1cc([N+](=O)[O-])c(C)c(Br)c1C`, the Potency is over 9.22 µM.
For `CC1=C[N+](=O)c2ccccc2[N+]1=O`, the Potency was over 9.22 µM.
Turning to `Nc1ncnc2nc(N3CCN(CCO)CC3)[nH]c12`, the Potency is over 9.22 µM.
Regarding `C[C@H]1CN(CCO)CCN1c1ccccc1`, the Potency is over 9.22 µM.
On to `C(=Nc1cnc2ccccc2c1)c1ccc2ccccc2n1`, for which the Potency was over 9.22 µM.
In the case of `Nc1ncnc2nn([C@H]3O[C@@H](CO)[C@@H](O)[C@H]3O)nc12`, the Potency is over 9.22 µM.
Consider `CCOC(=O)[C@@H](O)Cc1cnc2ccccc2n1`, for which the Potency was over 9.22 µM.
Regarding `COc1ccc2c3c([nH]c2c1)[C@H]1C[C@@H]2[C@@H](C[C@@H](O)[C@H](OC)[C@H]2C(=O)O)CN1CC3`, the Potency is over 9.22 µM.
On the same count and under the same terms, the same measure for `N[C@@H](CSCc1ccc(I)cc1)C(=O)O`: over 9.22 µM; for `Cc1ncc(CN=Cc2ccc(Cl)cc2)c(N)n1`: over 9.22 µM; for `Nc1nc(-c2ccc3ccccc3c2)cc(-c2cc(-c3ccc4ccccc4c3)nc(N)n2)n1`: over 9.22 µM.
The same measure, in the same setting: the same measure for `Nc1ncnc2c1nc(-c1ccccc1)n2[C@H]1O[C@@H](CO)[C@@H](O)[C@H]1O`: over 9.22 µM; for `OC[C@@H](O)CNc1ncnc2ccccc12`: over 9.22 µM.
Same read-out and setting: the same measure for `O=C(NCc1cccnc1)[C@@H]1[C@@H](C(=O)O)[C@H]2CC[C@@H]1O2`: over 9.22 µM; for `Nc1nc(-c2ccccc2)c(-c2ccccc2)c(-c2nc(N)nc(-c3ccccc3)c2-c2ccccc2)n1`: over 9.22 µM; for `C[C@@]1(CCOCc2ccccc2)NC(=O)NC1=O`: over 9.22 µM.
For `O=C(O)[C@H]1CC=CC[C@@H]1C(=O)Nc1cccc(O)c1`, the Potency is over 9.22 µM.
Take `Oc1ccc2ccccc2c1C=NCc1c(O)ccc2ccccc12`: the Potency was over 9.22 µM.
For `O=C(O)CSc1cc(-c2ccccc2)nc2ccccc12`, the Potency was over 9.22 µM.
In the case of `C[C@@H](CSC(=N)N)C(N)=O`, the Potency was over 9.22 µM.
As for `COc1ccc2[nH]c3cc4c(=O)c5cc(OC)ccc5[nH]c4cc3c(=O)c2c1`, the Potency is over 9.22 µM.
For the molecule `S=C(S)NCCN1CCNCC1`, the Potency was over 9.22 µM.
On to `Cc1cc(C)c2nc3c(c([C@H](O)[C@@H]4CCCCN4)c2c1)CC/C3=C/c1ccc(Cl)cc1`, for which the Potency was over 9.22 µM.

The next test deals with Mitogen-activated protein kinase 10 (Mus musculus) (UniProt Q61831). Kind of test: JNK3 AlphaScreen Assay (AID 530).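 Also: kinase came from lysate of stimulated human HepG2 cells; % is scaled to controls: 0 for no effect and ±100 for the full control effect.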 As to conditions: JNK3 lysate, c-Jun phosphorylation; series mostly up to 11.4 µM; activity change, negative = inhibition: at the top concentration. Summed up: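 Phosphorylation of biotinylated GST-cJun(1-79) at Ser73 is measured by AlphaScreen proximity luminescence. Enzyme is JNK3 in HepG2 lysates activated with interleukin-1beta and tumor necrosis factor alpha; ATP is 10 uM final.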
For `O=C(O)c1cccc(C(=O)O)c1S(=O)Cc1ccccc1` (stereo not drawn), the “activity change, negative = inhibition” value was 0.099%.
The same measure, in the same setting: the figure for `CC(C)NCC[C@@H](O)c1cc2ccccc2o1` is -0.919%.
Consider `CCn1c2ccccc2c2nnc(NCCCO)nc21`, for which the “activity change, negative = inhibition” value was 0.08%.
The same measure, in the same setting: the figure for `Nc1cccc2cc(S(=O)(=O)Nc3ccc(C(=O)O)cc3)ccc12` is 1.78%; for `O=C(O)CSc1ncccc1[N+](=O)[O-]` it is 2.56%.
As for `O=C(O)/C=C(/C(=O)O)[C@]12CCN3CC4=CCO[C@@H]5CC(=O)N[C@@H]1[C@H]5[C@H]4C[C@H]32`, the “activity change, negative = inhibition” value is 3.19%.
For `CCSC[C@@H](N)C(=O)O`, the “activity change, negative = inhibition” value was 3.93%.
For `N#CC1(Nc2ccc(-c3ccc(NC4(C#N)CCCC4)cc3)cc2)CCCC1`, the “activity change, negative = inhibition” value was 9.79%.
For the molecule `C/C(=N/O)[C@@H]1C[C@H](CC(=O)O)C1(C)C`, the “activity change, negative = inhibition” value was 3.4%.
`ClC(Cl)(Cl)C(N1CCN(c2ccccc2)CC1)N1CCN(c2ccccc2)CC1`: the “activity change, negative = inhibition” value is 1.18%.
Still for that read-out and setting: the figure for `O=C(O)CC[C@]1(C(=O)O)CCC(=O)c2ccccc21` is 1.68%; for `[N-]=[N+]=NC[C@@H]1O[C@@H](n2cnc3c(N)ncnc32)[C@@H]2O[C@@H]21` it is 11%; for `O=C(O)COc1c(Cl)cc(Cl)c2cccnc12` it is 2.09%.
`CN(C)c1ccc(C2N([C@H](C#N)c3ccc(N(C)C)cc3)CCCN2[C@@H](C#N)c2ccc(N(C)C)cc2)cc1` (stereo partly drawn): the “activity change, negative = inhibition” value is 1.09%.
Consider `C#CCOCCCC(=O)O`, for which the “activity change, negative = inhibition” value was 3.23%.
Turning to `CCC(C)(C)c1ccc(Oc2cccc(C(=O)O)c2)cc1`, the “activity change, negative = inhibition” value is 7.41%.
Consider `Cc1cc([N+](=O)[O-])c(C)c(Br)c1C`, for which the “activity change, negative = inhibition” value was 2.5%.
On to `CC1=C[N+](=O)c2ccccc2[N+]1=O`, for which the “activity change, negative = inhibition” value was 6.66%.
Consider `Nc1ncnc2nc(N3CCN(CCO)CC3)[nH]c12`, for which the “activity change, negative = inhibition” value was -3.49%.
Same read-out and setting: the figure for `C[C@H]1CN(CCO)CCN1c1ccccc1` is 5.19%.
`C(=Nc1cnc2ccccc2c1)c1ccc2ccccc2n1`: the “activity change, negative = inhibition” value was 1.39%.
The same measure, in the same setting: the figure for `Nc1ncnc2nn([C@H]3O[C@@H](CO)[C@@H](O)[C@H]3O)nc12` is 2.39%; for `CCOC(=O)[C@@H](O)Cc1cnc2ccccc2n1` it is -5.41%.
In the case of `COc1ccc2c3c([nH]c2c1)[C@H]1C[C@@H]2[C@@H](C[C@@H](O)[C@H](OC)[C@H]2C(=O)O)CN1CC3`, the “activity change, negative = inhibition” value is 4.34%.
As for `N[C@@H](CSCc1ccc(I)cc1)C(=O)O`, the “activity change, negative = inhibition” value is -1.07%.
Turning to `Cc1ncc(CN=Cc2ccc(Cl)cc2)c(N)n1`, the “activity change, negative = inhibition” value is 1.46%.
Regarding `Nc1nc(-c2ccc3ccccc3c2)cc(-c2cc(-c3ccc4ccccc4c3)nc(N)n2)n1`, the “activity change, negative = inhibition” value was 1.21%.
With `Nc1ncnc2c1nc(-c1ccccc1)n2[C@H]1O[C@@H](CO)[C@@H](O)[C@H]1O`, the “activity change, negative = inhibition” value was -2.82%.
For `OC[C@@H](O)CNc1ncnc2ccccc12`, the “activity change, negative = inhibition” value is -1.3%.
Regarding `O=C(NCc1cccnc1)[C@@H]1[C@@H](C(=O)O)[C@H]2CC[C@@H]1O2`, the “activity change, negative = inhibition” value was 7.3%.
Same read-out and setting: the figure for `Nc1nc(-c2ccccc2)c(-c2ccccc2)c(-c2nc(N)nc(-c3ccccc3)c2-c2ccccc2)n1` is -2.1%.
In the case of `C[C@@]1(CCOCc2ccccc2)NC(=O)NC1=O`, the “activity change, negative = inhibition” value is 7.72%.
Turning to `O=C(O)[C@H]1CC=CC[C@@H]1C(=O)Nc1cccc(O)c1`, the “activity change, negative = inhibition” value is 2.17%.
Turning to `Oc1ccc2ccccc2c1C=NCc1c(O)ccc2ccccc12`, the “activity change, negative = inhibition” value was -2.72%.
`O=C(O)CSc1cc(-c2ccccc2)nc2ccccc12`: the “activity change, negative = inhibition” value was -1.14%.
As to `C[C@@H](CSC(=N)N)C(N)=O`, the “activity change, negative = inhibition” value was 34.8%.
`COc1ccc2[nH]c3cc4c(=O)c5cc(OC)ccc5[nH]c4cc3c(=O)c2c1`: the “activity change, negative = inhibition” value was 6.6%.
On to `S=C(S)NCCN1CCNCC1`, for which the “activity change, negative = inhibition” value was -1.09%.
Take `Cc1cc(C)c2nc3c(c([C@H](O)[C@@H]4CCCCN4)c2c1)CC/C3=C/c1ccc(Cl)cc1`: the “activity change, negative = inhibition” value is -3.89%.
